Hits are enriched below; roughly 21% of the tested compounds scored in any of these assays.
DT40 TDP1 no CPT: qHTS for Inhibitors of human tyrosyl-DNA phosphodiesterase 1 (TDP1): qHTS in cells in absence of CPT. Potency, µM (doses to about 46.2 µM), usual class: inhibitors. actives 15% (n = 420,000). DT40 Tdp1-/- hTDP1 cells, no CPT, ATP luminescence, 48 h; note: nearly all actives have a fitted effect of over 55% in size
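Cells were dispensed at 400 per well, compounds added by pin tool, plates incubated ≥48 hr at 37 °C, then CellTiter-Glo added for 30 min at room temperature before luminescence reading. Line: DT40 Tdp1-/- complemented with hTDP1; camptothecin omitted.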
IL1B secr inh: blocks inflammasome-driven IL-1 beta release. THP-1 LPS/ATP IL-1B secretion, AlphaLISA, 16 h; hits give low values. activity change, % at 57.5 µM. actives 4.7% (n = 360,000); in the data active = activity change below about -50%; inconclusive = mostly about -30% to -49%
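THP-1 cells pretreated 1 hr with compounds (up to 57.5 uM final), then stimulated with LPS (250 ng/mL final) plus ATP (1.25 mM final); secreted IL-1B measured by AlphaLISA after 16 hr, decreased signal indicating inhibition.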
VP16 counter: Gal4-VP16 reporter inhibition counter-screen. Drosophila S2 Gal4-VP16 UAS-luciferase, luminescence, 20 h. actives 3.5% (n = 310,000). Potency, µM (doses to about 53.6 µM), actives largely listed as inhibitors;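 note: Gal4-VP16 expression switched on by copper sulfate through the metallothionein promoter; nearly all actives have a fitted effect of over 50% in size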
TDP1 cell CPT: growth inhibition of DT40 Tdp1-/-;hTDP1 cells with camptothecin (screen for TDP1 inhibitors); chicken DT40 Tdp1-/-;hTDP1 cells + 20 nM CPT, ATP luminescence, 48 h; Potency, µM (series often up to 46.2 µM), actives largely listed as inhibitors; actives 12% (n = 420,000); AID 686979; note: nearly all actives have a fitted effect of over 55% in size
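Chicken DT40 Tdp1-/- cells stably complemented with human TDP1 were seeded at 400 cells/well in medium containing 20 nM camptothecin, exposed to pin-transferred compounds, and grown at 37 °C for at least 48 hr. Viability was read as ATP luminescence.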
RORgamma inh: blocks mouse ROR gamma transcriptional activity | P51450 | Drosophila S2 Gal4-RORgamma UAS-luciferase reporter, 20 h | Potency, µM (top dose mostly 53.6 µM), most hits filed as inhibitors | actives 5.4% (n = 310,000); note: nearly all actives have a fitted effect of over 60% in size
Target sequence (P51450 whole entry, looked up, the tested form may be a part): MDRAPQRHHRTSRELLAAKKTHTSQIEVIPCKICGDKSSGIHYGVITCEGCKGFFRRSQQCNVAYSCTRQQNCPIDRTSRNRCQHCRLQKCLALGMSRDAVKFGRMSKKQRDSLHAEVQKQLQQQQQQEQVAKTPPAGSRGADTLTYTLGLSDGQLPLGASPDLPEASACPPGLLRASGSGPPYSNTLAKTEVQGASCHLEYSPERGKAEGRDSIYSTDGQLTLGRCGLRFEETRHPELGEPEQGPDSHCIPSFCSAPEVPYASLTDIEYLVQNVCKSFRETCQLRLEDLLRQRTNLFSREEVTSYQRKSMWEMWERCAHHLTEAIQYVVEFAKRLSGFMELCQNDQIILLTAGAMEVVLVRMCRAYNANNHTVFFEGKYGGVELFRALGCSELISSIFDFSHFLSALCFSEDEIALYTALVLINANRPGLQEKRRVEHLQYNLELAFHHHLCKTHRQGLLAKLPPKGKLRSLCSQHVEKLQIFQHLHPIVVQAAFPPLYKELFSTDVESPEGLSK
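Drosophila S2 cells stably expressing Gal4-DBD/mouse RORγ fusion under metallothionein promoter plus UAS-luciferase; compound 1 h, then 700 uM CuSO4 induction for 20 h at ambient temperature; inhibition read as reduced luminescence.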
ELG1 DNA repair: ELG1-dependent DNA repair inhibition | actives 2.3% (n = 330,000) | Potency, µM (highest dose often 46.1 µM), most hits filed as inhibitors | HEK293T ELG1-luciferase reporter, luminescence, 16 h; DNA damage induced by 5-fluorouridine; note: nearly all actives have a fitted effect of over 55% in size
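Quantitative HTS, concentration-response format. 2,000 cells/well co-treated with 5-fluorouridine and compound, 16 hr in 5% CO2 at 37 °C; ONE-Glo luminescence read after 30 min.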
Hits are given with their value; [ ] = another dose, or the depositor's remark. Unless noted, calls come from the whole dose curve; as a rule, active = well fitted curve in the direction sought with a large enough effect; inconclusive = small, poorly fitted or top-dose-only effect, or another doubt; inactive = no such curve, though single readings can be large; an effect the other way counts as inactive or inconclusive.

Screening Cc1c(Cl)ccc2sc(N3CCN(C(=O)C4=COCCO4)CC3)nc12 returned DT40 TDP1 no CPT inconclusive, IL1B secr inh -61, TDP1 cell CPT inconclusive and ELG1 DNA repair inactive.
`Cc1ccc(NC(=O)CCCn2c(=S)[nH]c3ccsc3c2=O)cc1C` gave DT40 TDP1 no CPT inactive, IL1B secr inh inactive, VP16 counter inconclusive, TDP1 cell CPT inactive, RORgamma inh 13µM and ELG1 DNA repair inactive.
Cc1c(N(C)S(=O)(=O)c2ccc(Cl)c(C(=O)NCC(C)(C)N3CCOCC3)c2)c(=O)n(-c2ccccc2)n1C was read as DT40 TDP1 no CPT inactive, IL1B secr inh inactive and TDP1 cell CPT inactive.
Screening Cc1ccc(-c2nc(S(=O)(=O)c3ccc(F)cc3)c(N3CCN(c4ccccc4)CC3)o2)cc1 returned DT40 TDP1 no CPT inactive and TDP1 cell CPT inconclusive.
For N#Cc1cccc(-c2ccc3ncnc(NC4CCNCC4)c3c2)c1 the results were DT40 TDP1 no CPT inactive, VP16 counter inactive, TDP1 cell CPT inactive and RORgamma inh inactive.
`Cc1ccc(C(=O)NC(=S)Nc2ccc(NC(=O)c3cccc(Cl)c3)cc2)cc1` gave DT40 TDP1 no CPT inconclusive, IL1B secr inh inactive, VP16 counter 10µM, TDP1 cell CPT inactive, RORgamma inh inconclusive and ELG1 DNA repair inactive.
Screening CC1CCN(c2ccc(-c3cccc(NS(=O)(=O)c4cccs4)c3)nn2)CC1 returned DT40 TDP1 no CPT inactive and TDP1 cell CPT inactive.
For CN(Cc1ccccc1)C(=O)c1ccc(NC(=O)C2CCCN(C(=O)OC(C)(C)C)C2)cc1 (stereo unspecified) the results were DT40 TDP1 no CPT 18.4µM, IL1B secr inh inactive, TDP1 cell CPT inconclusive and ELG1 DNA repair 20.6µM.
O=C(c1ccco1)N1N=C(c2ccc(Br)cc2)CC1(O)C(F)(F)F (stereo unspecified) was read as DT40 TDP1 no CPT inconclusive, IL1B secr inh -63, VP16 counter inconclusive, TDP1 cell CPT inactive, RORgamma inh 7.1µM and ELG1 DNA repair inconclusive.
For COc1ccc(/C=C/C(=O)c2ccccc2O)cc1 the results were DT40 TDP1 no CPT inconclusive, IL1B secr inh inactive, VP16 counter inactive[10 µM], TDP1 cell CPT inconclusive, RORgamma inh inconclusive and ELG1 DNA repair inconclusive.
`CCC(C)[C@H]1CNCCN1CCC12CC3CC(CC(C3)C1)C2` (stereo partly specified) gave DT40 TDP1 no CPT 12µM, IL1B secr inh -62, TDP1 cell CPT 26µM and ELG1 DNA repair inconclusive.
For O=C(OCc1ccccc1)N1CCC2CC1c1ccc(-c3cccc(F)c3)cc12 (stereo unspecified) the results were DT40 TDP1 no CPT inconclusive, IL1B secr inh inactive and TDP1 cell CPT inconclusive.
`COC(=O)C1CCC(=O)N1C(c1ccc(OC)cc1)c1cc(OC)c(OC)c(OC)c1` (stereo unspecified) gave DT40 TDP1 no CPT 1.3µM, IL1B secr inh inactive and TDP1 cell CPT 1.5µM.
`CC(C)[C@H](NS(=O)(=O)c1ccccc1)C(=O)OCC(=O)NC(=O)NC1CCCCC1` gave DT40 TDP1 no CPT inconclusive, IL1B secr inh inactive, TDP1 cell CPT inconclusive and ELG1 DNA repair 16.4µM.
O=C(NCc1ccc(Cl)nc1)c1csc([C@@H]2C[C@H](O)[C@@H](CO)O2)n1 was read as DT40 TDP1 no CPT inactive, IL1B secr inh inactive and TDP1 cell CPT inactive.
`Cc1ccc(C(C)C)c(OCC(=O)Nc2cccc(-c3nc4ncccc4o3)c2)c1` gave DT40 TDP1 no CPT 20.6µM and TDP1 cell CPT 20.6µM.
For CC(C)c1ccc(NC(=O)C2Cc3c(-c4cccc(F)c4)ccnc3O2)cc1 (stereo unspecified) the results were DT40 TDP1 no CPT 9.2µM, IL1B secr inh -67 and TDP1 cell CPT 16µM.
CC(C)N1CCC(C)(C(=O)Nc2ccccc2Oc2ccccc2)C1 (stereo unspecified) was read as DT40 TDP1 no CPT inactive, IL1B secr inh inactive and TDP1 cell CPT inactive.
Cc1cc(C(=O)N(Cc2nnc(-c3ccc(Cl)cc3)o2)C(C)C)c2ccccc2n1 was read as DT40 TDP1 no CPT 14.6µM, IL1B secr inh inactive, TDP1 cell CPT inconclusive and ELG1 DNA repair inactive.
`Nc1nc(CC(=O)O)cs1` gave VP16 counter inactive and RORgamma inh inactive.
For COc1ccc(OC)c(CN2CCN(Cc3ccc(OC)c(OC)c3OC)CC2)c1 the results were DT40 TDP1 no CPT inconclusive, IL1B secr inh inactive and TDP1 cell CPT inactive.
For Cc1cc(NC(c2ccc(Cl)cc2)c2ccc3cccnc3c2O)no1 (stereo unspecified) the results were DT40 TDP1 no CPT 4.61µM, IL1B secr inh inactive, VP16 counter 2µM, TDP1 cell CPT 4.11µM, RORgamma inh 0.794µM and ELG1 DNA repair inconclusive.
Screening O=C(Nc1cccc(Cl)c1)c1csc([C@H]2C[C@H](O)[C@@H](CO)O2)n1 returned DT40 TDP1 no CPT inconclusive, IL1B secr inh inactive and TDP1 cell CPT 18µM.
Screening COc1ccccc1-c1cnc(C(O)c2ccc(Cl)cc2)[nH]1 (stereo unspecified) returned DT40 TDP1 no CPT inactive, IL1B secr inh inactive and TDP1 cell CPT inactive.
Screening O=C(O)c1ccc(N/N=C/c2cn(Cc3ccccc3F)c3ccccc23)cc1 returned DT40 TDP1 no CPT inactive, IL1B secr inh inactive, VP16 counter inactive, TDP1 cell CPT inactive, RORgamma inh inactive and ELG1 DNA repair inconclusive.
CC(C)(C)C(=O)c1sc2nc(-c3cccs3)cc(C(F)(F)F)c2c1N was read as DT40 TDP1 no CPT inactive, IL1B secr inh inactive, VP16 counter inactive, TDP1 cell CPT inactive, RORgamma inh 10µM and ELG1 DNA repair inactive.
O=C(NCc1cccnc1)c1cc(C2CCCCN2S(=O)(=O)c2cccc3cccnc23)on1 (stereo unspecified) was read as DT40 TDP1 no CPT inconclusive, IL1B secr inh inactive and TDP1 cell CPT 12µM.
